Measured values taken from PubChem BioAssay (NCATS).
Inconclusive results are not listed. A call without a number means that no potency is given here. Active and inactive are the calls of the source. The call rests on the fitted dose curve; in most records, active means well fitted curve in the direction sought with a large enough effect; inconclusive means small, poorly fitted or top-dose-only effect, or another doubt; inactive means no such curve, though single readings can be large; an effect the other way counts as inactive or inconclusive.

experiment: qHTS of pediatric cancer cell lines to identify multiple opportunities for drug repurposing: Confirmatory screen for BT-37 cells (AID 1347117); details: BT-37 pediatric cancer cells, viability; series mostly up to 45.9 µM;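 further: viability measured after 48 h of compound exposure; nearly all actives have a fitted effect of over 55% in size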
Procedure, shortened: (§1)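 Cells (500-1,000/well) in growth media were settled 5 h at 37 degrees C, then given compounds for 48 h. Viability was read as CellTiter-Glo luminescence. Primary runs used MIPE at 11 points (0.78 nM-46 µM) and NPC at 8 points (0.59 nM-46 µM); follow-ups used 11 points.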
Potency means the concentration at half of the fitted maximal effect.

Structure (SMILES) | Potency
CC[C@H]1C=CC=CC[C@@H](C)[C@H](O)[C@@](C)(O)C(=O)[C@@H](C)[C@H](O)[C@@H](C)C(=O)[C@@H](C)[C@H](O)[C@@H](C)C=CC(=O)O[C@@H]2[C@@H](C)[C@H](CC1)O[C@]1(CC[C@H](C)[C@H](C[C@@H](C)O)O1)[C@H]2C | 58.5 nM (active)
COc1cc([C@@H]2c3cc4c(cc3[C@@H](O)C3COC(=O)C32)OCO4)cc(OC)c1O (stereo not given in full) | 737 nM (active)
COc1ccc2c(c1)CN(C)CC2c1ccc(Cl)c(Cl)c1 (stereo not given) | 23300 nM (active)
O=C(O)COc1nc(Cl)c(Cl)cc1Cl | inactive

experiment: qHTS of pediatric cancer cell lines to identify multiple opportunities for drug repurposing: Confirmatory screen for TC32 cells (AID 1347118); details: TC32 Ewing sarcoma cells viability qHTS; series mostly up to 45.9 µM;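 further: cells exposed to compound for 48 h before the read; nearly all actives have a fitted effect of over 65% in size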
Procedure, shortened: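 qHTS, TC32, 48 h drug treatment, CellTiter-Glo luminescence as a proxy for metabolically active cells; primary top concentration 46 µM (MIPE 11-pt, NPC 8-pt); confirmatory 11-pt.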

Structure (SMILES) | Potency
S=C(SSC(=S)N1CCCCC1)N1CCCCC1 | 2.61 µM (active)
CC[C@H]1C=CC=CC[C@@H](C)[C@H](O)[C@@](C)(O)C(=O)[C@@H](C)[C@H](O)[C@@H](C)C(=O)[C@@H](C)[C@H](O)[C@@H](C)C=CC(=O)O[C@@H]2[C@@H](C)[C@H](CC1)O[C@]1(CC[C@H](C)[C@H](C[C@@H](C)O)O1)[C@H]2C | 1.85 µM (active)
COc1cc([C@@H]2c3cc4c(cc3[C@@H](O)C3COC(=O)C32)OCO4)cc(OC)c1O (stereo not given in full) | 0.585 µM (active)
COc1ccc2c(c1)CN(C)CC2c1ccc(Cl)c(Cl)c1 (stereo not given) | 6.57 µM (active)

experiment: qHTS of pediatric cancer cell lines to identify multiple opportunities for drug repurposing: Confirmatory screen for MG 63 (6-TG R) cells (AID 1347119); details: MG-63 (6-TG resistant) osteosarcoma viability; series mostly up to 45.9 µM; further: nearly all actives have a fitted effect of over 55% in size
Procedure, shortened: as §1

Structure (SMILES) | Potency
CC[C@H]1C=CC=CC[C@@H](C)[C@H](O)[C@@](C)(O)C(=O)[C@@H](C)[C@H](O)[C@@H](C)C(=O)[C@@H](C)[C@H](O)[C@@H](C)C=CC(=O)O[C@@H]2[C@@H](C)[C@H](CC1)O[C@]1(CC[C@H](C)[C@H](C[C@@H](C)O)O1)[C@H]2C | 117 nM (active)
COC1=CC(C)=C[C@@H](C)[C@@H](O)[C@@H](C)CC(C)=CC=C[C@H](OC)[C@H]([C@@H](C)[C@@H](O)[C@H](C)[C@@]2(O)C[C@@H](O)[C@H](C)[C@@H](C(C)C)O2)OC1=O | inactive
COc1cc([C@@H]2c3cc4c(cc3[C@@H](O)C3COC(=O)C32)OCO4)cc(OC)c1O (stereo not given in full) | 293 nM (active)
O=[N+]([O-])c1c(Cl)c(Cl)cc(Cl)c1Cl | inactive
O=C(O)COc1nc(Cl)c(Cl)cc1Cl | inactive
COc1ccc(C(=O)c2c(C)n(CCN3CCOCC3)c3cc(I)ccc23)cc1 | 14700 nM (active)

experiment: qHTS of pediatric cancer cell lines to identify multiple opportunities for drug repurposing: Confirmatory screen for control Hh wild type fibroblast cells (AID 1347121); details: viability qHTS; series mostly up to 45.9 µM; further: nearly all actives have a fitted effect of over 70% in size
Procedure, shortened: as §1

Structure (SMILES) | Potency
S=C(SSC(=S)N1CCCCC1)N1CCCCC1 | inactive
CC[C@H]1C=CC=CC[C@@H](C)[C@H](O)[C@@](C)(O)C(=O)[C@@H](C)[C@H](O)[C@@H](C)C(=O)[C@@H](C)[C@H](O)[C@@H](C)C=CC(=O)O[C@@H]2[C@@H](C)[C@H](CC1)O[C@]1(CC[C@H](C)[C@H](C[C@@H](C)O)O1)[C@H]2C | 117 nM (active)
COC1=CC(C)=C[C@@H](C)[C@@H](O)[C@@H](C)CC(C)=CC=C[C@H](OC)[C@H]([C@@H](C)[C@@H](O)[C@H](C)[C@@]2(O)C[C@@H](O)[C@H](C)[C@@H](C(C)C)O2)OC1=O | inactive
COc1cc([C@@H]2c3cc4c(cc3[C@@H](O)C3COC(=O)C32)OCO4)cc(OC)c1O (stereo not given in full) | inactive
O=[N+]([O-])c1c(Cl)c(Cl)cc(Cl)c1Cl | inactive
COc1ccc2c(c1)CN(C)CC2c1ccc(Cl)c(Cl)c1 (stereo not given) | inactive
O=C(O)COc1nc(Cl)c(Cl)cc1Cl | inactive
COc1ccc(C(=O)c2c(C)n(CCN3CCOCC3)c3cc(I)ccc23)cc1 | inactive
Cc1c(N)nc([C@H](CC(N)=O)NC[C@@H](N)C(N)=O)nc1C(=O)N[C@H](C(=O)N[C@@H](C)[C@H](O)[C@@H](C)C(=O)N[C@@H](C(=O)NCCc1nc(-c2nc(C(=O)NCCC[S+](C)C)cs2)cs1)[C@@H](C)O)C(O[C@H]1O[C@H](CO)[C@H](O)[C@@H](O)[C@@H]1O[C@H]1O[C@H](CO)[C@@H](O)[C@H](OC(N)=O)[C@H]1O)c1cnc[nH]1 (stereo not given in full) | inactive

experiment: qHTS of pediatric cancer cell lines to identify multiple opportunities for drug repurposing: Confirmatory screen for U-2 OS cells (AID 1347122); details: U-2 OS osteosarcoma cell viability; series mostly up to 45.9 µM; further: nearly all actives have a fitted effect of over 65% in size
Procedure, shortened: as §1

Structure (SMILES) | Potency
CC[C@H]1C=CC=CC[C@@H](C)[C@H](O)[C@@](C)(O)C(=O)[C@@H](C)[C@H](O)[C@@H](C)C(=O)[C@@H](C)[C@H](O)[C@@H](C)C=CC(=O)O[C@@H]2[C@@H](C)[C@H](CC1)O[C@]1(CC[C@H](C)[C@H](C[C@@H](C)O)O1)[C@H]2C | 0.0046 µM (active)
COC1=CC(C)=C[C@@H](C)[C@@H](O)[C@@H](C)CC(C)=CC=C[C@H](OC)[C@H]([C@@H](C)[C@@H](O)[C@H](C)[C@@]2(O)C[C@@H](O)[C@H](C)[C@@H](C(C)C)O2)OC1=O | inactive
O=[N+]([O-])c1c(Cl)c(Cl)cc(Cl)c1Cl | inactive
COc1ccc2c(c1)CN(C)CC2c1ccc(Cl)c(Cl)c1 (stereo not given) | 20.8 µM (active)
O=C(O)COc1nc(Cl)c(Cl)cc1Cl | inactive
COc1ccc(C(=O)c2c(C)n(CCN3CCOCC3)c3cc(I)ccc23)cc1 | 16.5 µM (active)
Cc1c(N)nc([C@H](CC(N)=O)NC[C@@H](N)C(N)=O)nc1C(=O)N[C@H](C(=O)N[C@@H](C)[C@H](O)[C@@H](C)C(=O)N[C@@H](C(=O)NCCc1nc(-c2nc(C(=O)NCCC[S+](C)C)cs2)cs1)[C@@H](C)O)C(O[C@H]1O[C@H](CO)[C@H](O)[C@@H](O)[C@@H]1O[C@H]1O[C@H](CO)[C@@H](O)[C@H](OC(N)=O)[C@H]1O)c1cnc[nH]1 (stereo not given in full) | inactive
